Screening data: PubChem BioAssay, National Center for Advancing Translational Sciences (NCATS)
TexasRed fluor = Total Fluorescence Counterscreen for Inhibitors of the Interaction of Thyroid Hormone Receptor and Steroid Receptor Coregulator 2; TRb/SRC2 Texas Red total fluorescence interference; Potency, µM (doses to about 106 µM), for the others: top-dose fluorescence change, negative = quenching; 280,000 compounds, 0.29% hits; active = well fitted curve in either direction with a large enough effect; inconclusive = small, poorly fitted or top-dose-only effect
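Human TRβ ligand-binding domain (0.6 uM) and Texas Red SRC2 peptide (20 nM) in Tris buffer with 1 uM T3 and 5% DMSO were incubated with pinned compound for 5 hr at ambient temperature. Total fluorescence was computed as S + 2P (555/632 nm).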
BLM helicase inh = qHTS Assay for Inhibitors of Bloom's syndrome helicase (BLM). 350,000 compounds, 0.2% hits. recombinant BLM DNA unwinding, fluorescence dequenching. RecQ-like DNA helicase BLM (Homo sapiens), P54132. AID 2528, 2010. Potency, µM (highest dose often 56.1 µM), for inactives: at the highest dose activity change, negative = inhibition, hits mostly inhibitors;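 also: plate controls were vehicle for no effect and no enzyme for full effect; nearly all actives have a fitted effect of over 35% in size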
RECQ1 inh = qHTS Assay for Inhibitors of RecQ-Like Dna Helicase 1 (RECQ1). Potency, µM (doses to about 57.3 µM), for inactives: at the highest dose activity, negative = inhibition, hits mostly inhibitors. 240,000 compounds, 0.54% hits. RECQ1 DNA unwinding, red fluorescence kinetic read. AID 2549, 2010;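 also: plate controls were vehicle for no effect and no enzyme for full effect; nearly all actives have a fitted effect of over 30% in size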
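50 nM RECQ1T1 preincubated 15 min with compound in Tris pH 8.0 buffer with MgCl2, DTT, Tween-20 and 2.5 ug/ml poly(dI-dC); started with 200 nM TAMRA/BHQ-2 forked duplex and 2 mM ATP. Unwinding read as fluorescence (525/598 nm), two reads 2 h apart.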
RGS12 GoLoco inh = qHTS Assay for Inhibitors of RGS12 GoLoco Motif Activity (Red Fluorophore); Guanine nucleotide-binding protein G(i) subunit alpha-1 (Homo sapiens), P63096; Gai1:RGS12 GoLoco peptide FP, rhodamine, 10 min; Potency, µM (highest dose often 61.6 µM), without a hit: at the top dose activity, negative = inhibition, actives largely listed as inhibitors; 230,000 compounds, 0.44% hits; AID 880, 2007; active = well fitted inhibition curve with a large enough effect, not every such curve was filed as active; inactive = no such curve, though single readings can be large or run the other way; also: nearly all actives have a fitted effect of over 30% in size
TRb-SRC2 inh = qHTS for Inhibitors of the Interaction of Thyroid Hormone Receptor and Steroid Receptor Coregulator 2. Thyroid hormone receptor beta (Homo sapiens), P10828. TRbeta-SRC2 peptide binding, fluorescence polarization; receptor liganded with 1 µM T3. Potency, µM (titrated, usually from 106 µM), for inactives: at the highest dose activity change, negative = inhibition, hits mostly inhibitors. 280,000 compounds, 0.065% hits. AID 1469, 2008;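 also: plate controls were bound peptide for no effect and peptide without receptor for full effect; nearly all actives have a fitted effect of over 50% in size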
Target sequence (P10828 whole entry, looked up): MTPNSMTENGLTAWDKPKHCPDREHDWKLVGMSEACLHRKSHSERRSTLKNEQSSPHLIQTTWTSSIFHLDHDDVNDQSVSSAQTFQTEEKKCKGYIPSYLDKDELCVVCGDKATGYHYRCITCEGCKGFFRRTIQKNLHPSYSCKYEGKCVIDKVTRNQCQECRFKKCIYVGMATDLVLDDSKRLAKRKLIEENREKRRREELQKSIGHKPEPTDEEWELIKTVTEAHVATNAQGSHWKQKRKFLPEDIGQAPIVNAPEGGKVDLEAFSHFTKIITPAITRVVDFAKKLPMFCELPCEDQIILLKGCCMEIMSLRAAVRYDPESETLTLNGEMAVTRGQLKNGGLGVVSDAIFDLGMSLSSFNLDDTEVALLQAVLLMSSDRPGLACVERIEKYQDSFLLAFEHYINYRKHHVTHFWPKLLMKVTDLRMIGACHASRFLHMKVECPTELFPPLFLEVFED
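TRb LBD 0.6 uM + Texas Red SRC2 peptide 20 nM, 1 uM T3, Tris buffer w/ 5% DMSO; compound pinned, 5 h RT; FP read ex 555/em 632; normalized to unbound and bound controls.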
APE1 inh = qHTS Assay for Inhibitors of the Human Apurinic/apyrimidinic Endonuclease 1 (APE1) | Potency, µM (doses to about 65.8 µM), without a hit: at the highest dose activity change, negative = inhibition, usual class: inhibitors | AID 2517, 2012 | DNA repair nuclease/redox regulator APEX1 (Homo sapiens), P27695 | 350,000 compounds, 0.35% hits | recombinant APE1, TAMRA/BHQ-2 abasic DNA cleavage fluorescence;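 also: plate controls were vehicle for no effect and reference inhibitor for full effect; nearly all actives have a fitted effect of over 55% in size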
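Step 1: APE1 (0.75 nM) with compound, 15 min RT. Step 2: add 50 nM fluorophore/quencher THF duplex. Step 3: three fluorescence reads 60 s apart (525/598 nm); read 3 minus read 1 = reaction progress.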
* marks the source's active call; other numbers are inactive results; ! = a repeat was not active; [ ] = dose if it differs, or a comment. Sampled rows, rich in hits. Any-hit rate of the full collection: about 0.9%. Unless noted, calls follow the shape of the dose curve; as a rule, active = well fitted curve in the direction sought with a large enough effect; inconclusive = small, poorly fitted or top-dose-only effect, or another doubt; inactive = no such curve, though single readings can be large; an effect the other way counts as inactive or inconclusive. Unless noted, % is scaled to controls: 0 for no effect and ±100 for the full control effect; potency is read from the fitted curve at half-maximal effect.

`O=C(Nc1ccccc1C(=O)O)c1ccc(NC(=O)c2ccc(Br)o2)cc1` gave TexasRed fluor -5%, BLM helicase inh -1%, RECQ1 inh -5%, RGS12 GoLoco inh 14%, TRb-SRC2 inh -6% and APE1 inh 13%.
CCCN(CCC)C1=CC(=[N+]2CCCC2)CC(C)(C)C1 was read as TexasRed fluor -1%, BLM helicase inh 6%, RECQ1 inh -8%, RGS12 GoLoco inh 7.9µM*, TRb-SRC2 inh -4% and APE1 inh 17%.
COCCn1c(=O)c(-c2ccc(Cl)cc2)nc2cnc(N3CCOCC3)nc21 was read as BLM helicase inh 1%, RECQ1 inh inactive, RGS12 GoLoco inh 0% and APE1 inh -1%.
Screening O=C1c2ccccc2C(=O)c2c(Nc3ccc4c5c(cccc35)C(=O)c3ccccc3-4)cccc21 returned RGS12 GoLoco inh 2%[14.2 µM].
Screening CCCc1ccc(OCC(=O)Nc2sc3c(c2C(=O)OCC)CCC(C(C)(C)C)C3)cc1 (stereo unspecified) returned TexasRed fluor 10µM*[quencher], BLM helicase inh -4% and TRb-SRC2 inh inconclusive.
For O=C(c1ccccc1)c1ccc2nc(-c3ccco3)c(-c3ccco3)nc2c1 the results were TexasRed fluor -17%, BLM helicase inh 14µM*, RECQ1 inh inconclusive, RGS12 GoLoco inh -27%, TRb-SRC2 inh 3% and APE1 inh inconclusive.
`CSc1nc(C)cc(C)c1C#N` gave TexasRed fluor -3%, BLM helicase inh 0%, RECQ1 inh -3%, RGS12 GoLoco inh 10%, TRb-SRC2 inh -6% and APE1 inh -4%.
`Cc1cccc(-c2noc(CN(C(C)C)S(=O)(=O)c3ccc(Br)cc3)n2)c1` gave TexasRed fluor -37%, BLM helicase inh -5% and TRb-SRC2 inh -3%.
Nc1c(Br)cc(Br)cc1CNC1CCC(O)CC1 (stereo unspecified) was read as TexasRed fluor -1%, BLM helicase inh 0%, RECQ1 inh -6%, RGS12 GoLoco inh 20µM*!, TRb-SRC2 inh 8% and APE1 inh 22%.
Screening CCc1ccc(-n2c(C)nc3cc(C(=O)NCCc4ccccc4)ccc32)cc1 returned TexasRed fluor -2%, BLM helicase inh -14% and TRb-SRC2 inh 5%.
`Cc1cc(C)c(C#N)c(=N)o1` gave TexasRed fluor -2%, BLM helicase inh -2%, RECQ1 inh 7%, RGS12 GoLoco inh 22µM*, TRb-SRC2 inh -1% and APE1 inh 2%.
FC(F)Oc1ccc(C2=Nn3c(nnc3-c3ccccc3C(F)(F)F)SC2)cc1OCC1CC1 was read as APE1 inh -2%.
Clc1ccc(-c2nnc3sc(Cc4cccs4)nn23)c(Cl)c1 was read as TexasRed fluor -1%, BLM helicase inh -7%, RECQ1 inh -18%, RGS12 GoLoco inh 43%, TRb-SRC2 inh 1% and APE1 inh 0%.
For C[C@@H]1CC[C@H]2C(=O)NC[C@@H](O)CN2[C@@H]1c1ccc(Br)cc1 the results were TexasRed fluor 1%[11.2 µM], BLM helicase inh 2%[12.4 µM], RECQ1 inh inactive[11.5 µM], TRb-SRC2 inh 1%[11.2 µM] and APE1 inh -5%[12.4 µM].
Screening O=C(Nc1cccnc1Cl)c1ccc(=O)oc1 returned TexasRed fluor -2%, BLM helicase inh 55%, RECQ1 inh inconclusive, RGS12 GoLoco inh 3%, TRb-SRC2 inh 4% and APE1 inh 32µM*.
CC(C)(C)c1cccc(C2(O)C(=O)c3ccccc3C2=O)c1O was read as TexasRed fluor -3%, BLM helicase inh -4%, RECQ1 inh inactive, RGS12 GoLoco inh 15%, TRb-SRC2 inh -3% and APE1 inh -8%.
Screening O=C(Nc1ccccc1)c1ccc(-c2ccc([N+](=O)[O-])cc2)o1 returned BLM helicase inh 0% and APE1 inh -13%.
`CC1(C)[C@@H](OC(=O)CCC(=O)O)CC[C@]2(C)[C@H]3C(=O)C=C4[C@@H]5C[C@@](C)(C(=O)O)CC[C@]5(C)CC[C@@]4(C)[C@]3(C)CC[C@@H]12` gave APE1 inh -4%[21 µM].
For NC1=Nc2cccc3cccc1c23 the results were TexasRed fluor 3%, BLM helicase inh 3%, RECQ1 inh inconclusive, RGS12 GoLoco inh 20µM*, TRb-SRC2 inh 0% and APE1 inh -9%.
O=C1OC2(c3cc(Br)c(O)c(Br)c3Oc3c2cc(Br)c(O)c3Br)c2c(Cl)c(Cl)c(Cl)c(Cl)c21 was read as TexasRed fluor inconclusive, RECQ1 inh 5µM*, RGS12 GoLoco inh 0.79µM*, TRb-SRC2 inh 2.5µM* and APE1 inh 4.5µM*.
Screening Cc1ccc(Cn2c(CNC(=O)c3ccccc3Br)nc3cccnc32)cc1 returned TexasRed fluor 0.01µM*[quencher], BLM helicase inh -7% and TRb-SRC2 inh -11%.
For Cc1ccc(NC(=S)c2nc3ccccc3[nH]2)c(C)c1 the results were TexasRed fluor -1%, BLM helicase inh 0%, RECQ1 inh 4.5µM*, RGS12 GoLoco inh -8%, TRb-SRC2 inh 4% and APE1 inh 12%.
Screening COc1ccc(-c2nnc(SCC(=O)Nc3ccc(C)c(Cl)c3)nc2-c2ccc(OC)c(OC)c2)cc1OC returned TexasRed fluor 1%, BLM helicase inh -16% and TRb-SRC2 inh -9%.
COCCn1c(=O)c(-c2ccc(OC)cc2)nc2cnc(Nc3cccc(OC)c3)nc21 was read as BLM helicase inh 1%, RECQ1 inh inactive, RGS12 GoLoco inh 2% and APE1 inh 6%.
O=[N+]([O-])c1ccc(Nc2nc(NC3CCCCC3)nc(N3CCCC3)n2)cc1 was read as TexasRed fluor 0%, BLM helicase inh 28µM*, RECQ1 inh -8%, RGS12 GoLoco inh 4%, TRb-SRC2 inh 4% and APE1 inh 0%.
`Cc1ccc(C(=O)NC2(C(F)(F)F)C(=O)Nc3c2c(=O)[nH]c(=O)n3CCc2ccccc2)cc1` (stereo unspecified) gave TexasRed fluor -16%, BLM helicase inh -1% and TRb-SRC2 inh 5%.
Screening CCCCn1c(NS(=O)(=O)c2ccc(C)cc2)c(S(=O)(=O)c2ccccc2)c2nc3ccccc3nc21 returned TexasRed fluor -1%, BLM helicase inh 7.1µM*, RECQ1 inh -22%, TRb-SRC2 inh inconclusive and APE1 inh -6%.
